# Most compounds without a hit are left out; they make up all but 4.1% or so of the library.
# ssDAF12 agonist: S. stercoralis DAF-12 nuclear receptor activators, primary screen, cell-based, luminescence, HEK293, GRIP1 co-expression, lit1-tk-luc. actives 1% (n = 370,000). Nuclear hormone receptor DAF-12 (Strongyloides stercoralis). activation, % at 6.8 µM. HEK293 ssDAF-12/GRIP1 lit1-tk-luc reporter; % of 3 µM dafachronic acid response;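 active = activation above the mean over all tested compounds plus 3 SD, cut at about 0.9% in these data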;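 also: 0% = DMSO-only wells and 100% = 3 µM delta7-dafachronic acid wells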
# hgDAF-12 ag: H. glycines DAF-12 receptor agonists, primary screen, cell-based, luminescence, HEK293, GAL4 fusion, UAS-luciferase; Nuclear hormone receptor DAF-12 (Heterodera glycines), GAL4 fusion; HEK293 GAL4-hgDAF12 UAS-luciferase reporter, agonist luminescence; normalized to butyrate control; activation, % at 6.8 µM; actives 1.8% (n = 370,000); AID 687014, 2013;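 active = activation above a cutoff set at the mean of all screened compounds plus 3 SD, cut at about 10% in these data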;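 also: 0% = DMSO wells and 100% = sodium butyrate wells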
# DAX1 inh-1: DAX1 (NR0B1) inhibitors, primary screen, cell-based, HEK293, Gal4-DAX1, luciferase luminescence | Nuclear receptor subfamily 0 group B member 1 (Homo sapiens), P51843 | HEK293 Gal4-DAX1 luciferase reporter | inhibition, % at 6.75 µM | actives 0.99% (n = 340,000) | AID 504766, 2011;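 active = inhibition above the mean over all tested compounds plus 3 SD, cut at about 4.2% in these data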;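 also: 0% = DAX1-transfected cells with DMSO and 100% = empty-vector control cells with DMSO; inhibition shows as a rise in luminescence from relieved DAX1 repression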
# DAX1 inh-2: DAX1 (NR0B1) inhibitors on StAR promoter, primary screen, cell-based, luminescence, SF-1 (NR5A1), full-length DAX-1; HEK293T StAR-luciferase reporter, SF-1/DAX-1 repression relief; actives 1.1% (n = 370,000); inhibition, % at 6.8 µM;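 active = inhibition above the mean over all tested compounds plus 3 SD, cut at about 3.6% in these data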;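 also: 0% = DAX-1 cells with DMSO and 100% = cells lacking DAX-1 with DMSO; higher inhibition means more luminescence from relief of DAX-1 repression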
# hcDAF12 agonist: H. contortus DAF-12 nuclear receptor activators, primary screen, cell-based, luminescence, HEK293, lit1-tk-luc reporter; HEK293 hcDAF-12 lit1-tk-luc reporter; 0% DMSO, 100% Δ7-dafachronic acid; activation, % at 6.8 µM; actives 1.4% (n = 370,000);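 active = activation above the mean of all tested compounds plus 3 SD, cut at about 5.5% in these data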;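 also: 100% = response to 3 µM Δ7-dafachronic acid high control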
# hgDAF12 ag: H. glycines DAF-12 receptor agonists, confirmation, cell-based, luminescence, HEK293, GAL4-LBD fusion | shares compounds with hgDAF-12 ag | activation, % at 6.8 µM | actives 80% (n = 3,300) | HEK293 GAL4-hgDAF12 luciferase reporter, agonist mode; percent of butyrate response;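 active = mean activation over triplicate wells above the hit cutoff derived from the earlier primary screen, cut at about 11% in these data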;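 also: 0% = DMSO low control and 100% = 2 mM sodium butyrate high control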
# LXRb DAF12 ctr: LXR agonists, Gal4 luciferase reporter, confirmation, counter-screen for hgDAF-12 agonist project, cell-based, luminescence, HEK293, H. glycines campaign; 3,300 tested, under 10 active; 24 h; activation, % at 6.8 µM; shares compounds with hgDAF-12 ag;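 active = mean activation of the triplicate above a set limit carried over from the primary screen, none filed active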
# Target sequence (P55055 whole entry, looked up, the tested form may be a part): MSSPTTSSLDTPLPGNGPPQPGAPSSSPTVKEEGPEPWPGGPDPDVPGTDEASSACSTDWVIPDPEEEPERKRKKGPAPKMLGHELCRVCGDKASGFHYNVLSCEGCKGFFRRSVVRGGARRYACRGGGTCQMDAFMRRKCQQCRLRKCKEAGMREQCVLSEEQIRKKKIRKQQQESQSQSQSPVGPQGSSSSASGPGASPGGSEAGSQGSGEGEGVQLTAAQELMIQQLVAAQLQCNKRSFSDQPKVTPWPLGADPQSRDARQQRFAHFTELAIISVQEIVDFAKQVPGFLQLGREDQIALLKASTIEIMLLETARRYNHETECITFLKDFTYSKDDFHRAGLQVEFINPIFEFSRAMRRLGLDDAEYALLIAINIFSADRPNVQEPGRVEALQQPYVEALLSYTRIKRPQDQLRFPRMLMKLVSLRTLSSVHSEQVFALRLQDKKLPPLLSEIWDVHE
# Active calls of the source: *; . = no result given.
SMILES,ssDAF12 agonist,hgDAF-12 ag,DAX1 inh-1,DAX1 inh-2,hcDAF12 agonist,hgDAF12 ag,LXRb DAF12 ctr
Cc1cccc(C(=O)Nc2sc3c(c2C(=O)O)CCC3)c1,-1,-5,-1,-1,0,.,.
O=C(/C=C/c1ccccc1)C1C(=O)c2ccccc2C1=O,1,22*,0,1,5,12*,0
COC(=O)C1=C(C)N(Cc2ccc(C(F)(F)F)cc2)C(=NCc2ccccc2C(F)(F)F)NC1c1ccccc1C(F)(F)F (stereo not given),-1,-3,.,0,-1,.,.
O=C(Nc1nccs1)C(Br)C(Br)c1ccccc1 (stereo not given),0,16*,0,1,6.4*,19*,1
N#C/C(=C(/O)COc1ccccc1)c1nc2ccccc2s1,-1,-1,4,0,1,.,.
CS(=O)(=O)N1N=C(c2ccc(Br)cc2)CC1c1cccs1 (stereo not given),-1,14*,2,0,3,10,1
O=C(c1ccccc1)c1ccc(O)cc1O,-2,0,3,0,0,.,.
COc1ccc(CSc2nnc(SCc3ccccc3)s2)cc1,-1,-3,.,0,-3,.,.
CCc1nc2cc3sc(CC)nc3cc2s1,0,16*,0,2,2,13*,1
CCc1ccc(-c2cn3c(n2)SCC3)cc1,0,16*,1,4.0*,2,14*,1
COc1ccc(NC(=O)c2ccccc2NC(=O)C2CCCCC2C(=O)O)cc1 (stereo not given),0,14*,3,2,5,3,0
CCc1ccc(C2c3[nH]c4ccccc4c3CCN2C(=O)c2cc[n+]([O-])cc2)cc1 (stereo not given),-1,-2,-2,-1,1,.,.
COCCCNC(=S)NNC(=O)c1ccc2c(c1)OCO2,-1,1,0,0,2,.,.
O=C(N/N=C/c1ccc(Cl)cc1)c1ccc2c(c1)OCO2,-1,14*,0,0,0,17*,0
O=C(CSCc1ccccc1)N=Nc1c(O)[nH]c2ccccc12,0,6,-1,1,2,.,.
Cc1ccc(C(=O)NCCN(C)C)c(C)c1,-1,0,0,0,-2,.,.
CCOC(=O)c1sc(=NC(=O)c2ccc(C)c(C)c2)n(C)c1C,0,4,-1,0,0,.,.
COc1cccc(N2CCN(C(=O)c3ccc4nc(N5CCCCC5)sc4c3)CC2)c1,0,21*,5.5*,3,1,8,0
C/C(CC(=O)Nc1cccc(Cl)c1Cl)=N\NC(=O)c1ccccc1Br,-1,3,2,1,2,.,.
COc1cc(/C=N/O)ccc1OCc1ccc(C(=O)O)cc1,0,13*,-6,2,3,16*,1
COc1ccc(O)c(C(=O)CC(=O)c2ccccc2C)c1,0,23*,4.8*,1,3,10,1
COC(=O)CN(Cc1cn(Cc2ccccc2)nn1)S(=O)(=O)c1ccccc1Br,-1,4,.,-1,1,.,.
CC(C)CN1CN2CCc3ccccc3C2CS1(=O)=O (stereo not given),-1,0,.,-1,-2,.,.
Cc1ccc(OCC(=O)Nc2ccccc2F)cc1C,1,16*,2,4,3,13*,1

# Assay outcomes (PubChem BioAssay)
